Measurements reported in PubChem BioAssay.
The source made the active and inactive calls.

What was measured:
[1] = compound effects on lung adenocarcinoma cell viability – A549, calcein-AM fluorescence, 48 h, basal, profiling panel (AID 1162); conditions: higher = more signal
[2] = compound effects on differentiated 3T3-L1 adipocyte viability – cell-based, 3T3-L1 adipocytes, calcein-AM fluorescence, 48 h, basal, profiling panel (AID 1163); conditions: 3T3-L1 adipocytes viability, higher = more signal
[3] = compound effects on hepatocellular carcinoma cell viability – HepG2, calcein-AM fluorescence, 48 h, basal, profiling panel (AID 1164); conditions: higher = more signal
[4] = compound effects on multiple myeloma cell viability – MM1S, calcein-AM fluorescence, 48 h, basal, profiling panel (AID 1165); conditions: higher = more signal
[5] = calcein-AM signal in unstimulated myeloma cells – cell-based, calcein-AM fluorescence, 48 h, PK04 Diversity Set, profiling panel (AID 1166); conditions: RPMI8226 myeloma viability, higher = more signal;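 also: cells grown under basal conditions without added stimulus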
[6] = JC-1 mitochondrial signal, unstimulated HepG2 cells – cell-based, JC-1 fluorescence, 24 h, 100 nL compound, profiling panel (AID 1167); conditions: HepG2 mitochondrial potential, higher = more signal
[7] = JC-1 mitochondrial signal, unstimulated adipocytes – cell-based, JC-1 fluorescence, 3T3-L1 adipocytes, 24 h, 100 nL compound, profiling panel (AID 1168); conditions: JC-1 mitochondrial fluorescence, higher = more signal, called active from +8 up or from −8 down
[8] = JC-1 mitochondrial signal, unstimulated myeloma cells – cell-based, JC-1 fluorescence, RPMI8226, 24 h, 100 nL compound, profiling panel (AID 1169); conditions: JC-1 mitochondrial potential fluorescence, higher = more signal
[9] = JC-1 mitochondrial signal, unstimulated MM1S myeloma – cell-based, JC-1 fluorescence, 24 h, 100 nL compound, profiling panel (AID 1170); conditions: MM1S mitochondrial potential, higher = more signal
[10] = resazurin metabolic signal in A549 cells – cell-based, resazurin fluorescence, 24 h, PK04 Diversity Set, profiling panel (AID 1171); conditions: A549 viability, higher = more signal, called active from +8 up or from −8 down
Also: test concentration not given here.

| Compound | z-score [1] | z-score [2] | z-score [3] | z-score [4] | z-score [5] | z-score [6] | z-score [7] | z-score [8] | z-score [9] | z-score [10] |
| --- | --- | --- | --- | --- | --- | --- | --- | --- | --- | --- |
| CO[C@H]1COC(=O)CC=C[C@H](C)[C@@H](OC)COC(=O)[C@H](C)COC(=O)CC=C[C@@H]1C | 0.389 | -0.376 | 1.05 | 0.199 | -1.03 | 1.86 | 0.352 (inactive) | -0.316 | -0.326 | -0.132 (inactive) |
| O=C(NN=C1C[C@@H](O)[C@@H](O)[C@@H]2[C@@H]3C(=O)N(C4CCCCC4)C(=O)[C@@H]3CC[C@@H]12)OCc1ccccc1 | 0.225 | 0.487 | 0.621 | 0.495 | -0.697 | -0.502 | -0.247 (inactive) | -0.369 | -0.309 | -0.24 (inactive) |
| Cc1ccc(S(=O)(=O)NC(CCc2ccccc2)CC(=O)C(C)(C)C)cc1 (stereo not given) | 0.0378 | -0.795 | -0.869 | 0.0642 | -0.156 | -0.696 | -0.255 (inactive) | -0.201 | -0.236 | 1.34 (inactive) |
| COC(=O)CC=C[C@@H](C)[C@@H](C=NOCC[C@@H]1C=C[C@H](OC(C)=O)[C@@H](COC(C)=O)O1)OC | 1.29 | -0.0264 | 0.436 | -0.616 | 0.238 | -0.514 | -0.43 (inactive) | -0.133 | -0.324 | -0.393 (inactive) |
| CON=C1[C@H]2CCn3c(=O)n(-c4ccccc4)c(=O)n3[C@H]2[C@H](O)[C@@H]2O[C@H]12 | 0.828 | 0.384 | 0.739 | -0.211 | 0.483 | -1.17 | 1.86 (inactive) | 0.391 | 0.68 | -0.378 (inactive) |
| CCOC(=O)[C@H](Cc1ccccc1)NC(=O)OC1CC(CCC2CC(CC)=NO2)OC2(CCCC(COC(=O)NCCC(C)C)O2)C1 (stereo not given in full) | -0.0093 | -1.14 | -1.1 | -3.44 | -3.72 | -0.0294 | 0.513 (inactive) | -0.462 | -1.22 | 0.453 (inactive) |
| COC(=O)[C@@H]1CC[C@H](C)[C@@H](c2ccc(C)cc2)N1C(=O)c1ccc(C=NOCC[C@@H]2C=C[C@H](OC(C)=O)[C@@H](COC(C)=O)O2)cc1 | -0.521 | 0.556 | -1.13 | -0.958 | -1.32 | -0.674 | -1.67 (inactive) | 0.682 | -0.136 | 0.154 (inactive) |
| COC(=O)[C@@H]1CC[C@H](C)[C@@H](c2ccc(C)cc2)N1C(=O)c1ccc(C=NO[C@H](C)c2cn([C@H](CO)Cc3ccccc3)nn2)cc1 | 0.354 | 0.747 | -1.31 | 0.005 | -2.98 | -0.701 | -1.55 (inactive) | -0.041 | 0.697 | -0.0166 (inactive) |
| COC(=O)CC=C[C@@H](C)[C@@H](C=NOC[C@@H](O)[C@H]1O[C@@H]2OC(C)(C)O[C@@H]2[C@H]1O)NS(=O)(=O)c1ccc(C)cc1 | -0.234 | 0.531 | 0.104 | -1.57 | -0.34 | 0.153 | 0.158 (inactive) | -0.15 | -0.488 | -0.854 (inactive) |
| O=C1[C@H]2[C@H]3[C@H](O)[C@H](O)CC(=NOCc4ccccc4)[C@H]3CC[C@H]2C(=O)N1Cc1ccc2c(c1)OCO2 | 0.446 | 0.717 | -1.25 | 0.424 | -1.69 | 0.701 | -0.802 (inactive) | 0.0189 | 0.349 | 0.392 (inactive) |
| C=CC[C@@H]1C=C[C@H](ON=C(C)CCN2CCc3nc(-c4ccccc4)c(-c4ccccc4)cc3C2)[C@@H](CO)O1 | 2.2 | 0.114 | 2.31 | -2.36 | -0.141 | 3.86 | -1.91 (inactive) | 0.518 | -1.17 | 0.548 (inactive) |
| C=CC[C@@H]1C=C[C@H](ON=C(C)CCC(=O)OC[C@H]2O[C@H](C#Cc3ccccc3)C=C[C@@H]2Oc2ccc(C)cc2)[C@@H](CO)O1 | 0.572 | -0.48 | -0.0329 | 0.551 | -0.737 | -0.429 | -0.311 (inactive) | -0.759 | -1.08 | 0.231 (inactive) |
| CCOC(=O)[C@H](CC(C)C)NC(=O)CCC1CC(OC(=O)NCc2cccc3ccccc23)CC2(CCCC(COC(=O)NCCc3ccc(Cl)cc3)O2)O1 (stereo not given in full) | -0.539 | -0.23 | -0.0607 | -3.16 | 0.403 | 0.326 | 1.03 (inactive) | -0.436 | -1.86 | 0.384 (inactive) |
| COC(=O)CC=C[C@@H](C)[C@H](OCc1cccc(-c2ccccc2)c1)C1CCCCC1 | 0.687 | -0.328 | -0.0634 | -1.92 | -0.771 | -0.579 | 0.57 (inactive) | -0.165 | -0.172 | 0.2 (inactive) |
| Cc1ccc(S(=O)(=O)OC[C@H]2CN3[C@H](c4ccc(Br)cc4)[C@@H](C)CC[C@H]3C(=O)O2)cc1 | 0.602 | -0.744 | 0.62 | -0.0638 | -0.75 | 0.914 | 0.555 (inactive) | -0.103 | 0.222 | 0.683 (inactive) |
| CC(CCN1CCCc2nc(C)c(C)cc21)=NOC(C)CN1CCCCc2nc(C)c(C)cc21 (stereo not given) | -0.37 | -0.219 | -0.508 | -0.675 | -0.388 | 1.83 | -1.86 (inactive) | 0.264 | 0.547 | -0.0774 (inactive) |

| Compound | z-score [1] | z-score [2] | z-score [3] | z-score [4] | z-score [5] | z-score [6] | z-score [7] | z-score [8] | z-score [9] | z-score [10] |
| --- | --- | --- | --- | --- | --- | --- | --- | --- | --- | --- |
| COc1cccc([C@H]2Oc3ccc(OC)cc3C(=NO[C@@H]3O[C@H](COC(C)=O)[C@@H](OC(C)=O)[C@H](OC(C)=O)[C@H]3OC(C)=O)[C@@H]2O)c1 | 0.679 | -0.375 | -0.104 | -0.525 | -0.476 | -0.515 | -3.37 (inactive) | -0.0523 | 0.0745 | -0.416 (inactive) |
| COc1ccc(O[C@H]2C=C[C@@H](c3ccccc3)O[C@@H]2CON=C2[C@H]3CCn4c(=O)n(-c5ccccc5)c(=O)n4[C@H]3[C@H](O)[C@@H]3O[C@H]23)cc1 | 0.455 | -0.669 | -0.0924 | -2.98 | -1.37 | -0.0967 | 0.112 (inactive) | -0.921 | -0.429 | -1.55 (inactive) |
| CCCNC(=O)OC[C@H]1O[C@H](CCON=C(C)C)C=C[C@@H]1Oc1ccc(OC)cc1 | 0.171 | 0.008 | -0.0737 | -0.39 | 0.0566 | -1.57 | -1.43 (inactive) | 0.255 | 0.276 | 0.095 (inactive) |
| CCCCc1nc2c(c3c1C[C@H](C)OC3)CN(CCOc1ccccc1)CC2 | 1.71 | 0.734 | 0.681 | 0.039 | -0.657 | 1.76 | 0.494 (inactive) | 0.539 | 0.568 | -0.682 (inactive) |
| CO[C@H]1COC(=O)[C@H](C)NC(=O)[C@@H](C)COC(=O)[C@H]2CCCN2C(=O)CC=C[C@H]1C | -0.622 | -0.321 | -0.0694 | -0.151 | 0.353 | 0.132 | -0.658 (inactive) | -0.0639 | -1.01 | -0.463 (inactive) |
| O=C1CCCC=C1C(O)CCOC(c1ccccc1)(c1ccccc1)c1ccccc1 (stereo not given) | -0.893 | -0.268 | -0.26 | -3.43 | -3.62 | -2.77 | -0.115 (inactive) | -0.879 | -0.0919 | 0.418 (inactive) |
| COC(=O)CC=C[C@@H](C)[C@@H](C=NO[C@@H](C)c1cc(-c2c(C)cc(C)cc2C)no1)NS(=O)(=O)c1ccc(C)cc1 | -0.985 | 0.885 | -0.145 | 0.236 | -1.75 | -0.189 | -1.08 (inactive) | 0.634 | -0.147 | 0.298 (inactive) |
| CCOC(=O)[C@H](Cc1ccccc1)NC(=O)CCC1CC(OC(=O)NCc2cccc3ccccc23)CC2(CCCC(COC(=O)NCc3cccc(C(F)(F)F)c3)O2)O1 (stereo not given in full) | 1.84 | -0.244 | 1.14 | -0.709 | 0.607 | 3.94 | 0.918 (inactive) | -0.284 | -0.868 | -0.106 (inactive) |
| O=C1CCCC=C1C(CCc1ccccc1)OC(=O)c1ccc(Br)cc1 (stereo not given) | -0.281 | 0.893 | -0.318 | -3.42 | -2.69 | -0.158 | -1.15 (inactive) | -0.619 | -0.127 | -0.251 (inactive) |
| C=CC[C@@H]1C=C[C@H](ON=C2[C@H]3CCn4c(=O)n(-c5ccccc5)c(=O)n4[C@H]3[C@H](O)[C@@H]3O[C@H]23)[C@@H](CO)O1 | -0.547 | -0.203 | -0.683 | -1.21 | -0.997 | -0.568 | -1.65 (inactive) | -0.172 | 0.0203 | -0.674 (inactive) |
| CO[C@H]1COC(=O)CCC[C@@H](C)[C@H](OC)COC(=O)[C@@H]2CCCN2C(=O)CC=C[C@@H]1C | -0.395 | 0.376 | 0.308 | 0.149 | -0.193 | -0.0779 | -0.0693 (inactive) | -0.0032 | -0.87 | -0.186 (inactive) |
| CC(C)=CCCC(C)=CCON=C1C[C@@H](O)[C@@H](O)[C@@H]2[C@@H]3C(=O)N(C(C)(C)C)C(=O)[C@@H]3CC[C@H]12 | 0.0088 | 0.729 | -0.465 | 0.387 | -0.306 | -0.00723 | 0.111 (inactive) | -0.15 | 0.598 | -0.624 (inactive) |
| CCC(=O)[C@@]1(O)C(=O)N2C(=C3C(=O)OCC[C@@H]31)N(Cc1ccccc1)C(C)=C(C(=O)OC)[C@H]2c1ccccc1 | -0.0783 | -1.09 | 0.237 | -0.184 | 0.596 | -0.255 | -0.0375 (inactive) | -0.179 | 0.676 | -0.342 (inactive) |
| CC(C)CON=C1C[C@@H](O)[C@@H](O)[C@@H]2[C@@H]3C(=O)N(C[C@@H]4CCCO4)C(=O)[C@@H]3CC[C@@H]12 | 0.18 | -0.149 | -0.622 | -0.61 | -0.923 | -0.49 | 0.977 (inactive) | -0.258 | -0.0595 | 0.266 (inactive) |
| O=C(NN=C1C[C@@H](O)[C@@H](O)[C@@H]2[C@@H]3C(=O)N(Cc4ccccc4)C(=O)[C@@H]3CC[C@@H]12)OCc1ccccc1 | 0.272 | -0.201 | -0.258 | 0.372 | 0.582 | 1.23 | 0.806 (inactive) | -0.37 | -1.53 | -0.534 (inactive) |
| CC(=O)OC[C@H]1O[C@H](CC=NO[C@H](C)c2cn([C@H](CO)Cc3ccccc3)nn2)C=C[C@@H]1OC(C)=O | -0.404 | -0.857 | -0.0224 | -0.955 | -1.94 | -0.485 | -0.963 (inactive) | 0.013 | 0.186 | 0.322 (inactive) |
